Here are results for 59 compounds from ChEMBL document CHEMBL3988442, “University of Dundee, Small-Polar-MMV Screening Library” (2021).

Molecules are shown by their SMILES. The campaign covered roughly 48,000 compounds. About 13,000 (27%) showed an effect of 50% or more. The list shows a part of the results.

For the assay, the system named is Wolbachia pipientis. Kind of assay: Anti-Wolbachia Cell-Based Screen. Conditions: 5 µM. Set-up: scale not given: in the data most compounds retested in dose-response had high values. Format: functional.
For `O=C(CN1CCCCC1)NCc1cccnc1-n1cnc2ccccc21`, the “Percent Effect” value is -3.687%.

For `CCC1=N[C@@]2(CC[C@@H]3CN(C(=O)NCC(C)C)C[C@@H]32)C(=O)N1CCOC`, the “Percent Effect” value is given as 5.071%. The same measure for `Cc1ccc(CN2CC3(CCNCC3)CCC2=O)c(F)c1F`: -4.713%; for `Cc1c(C(C)Nc2ncnc3sccc23)cnn1C` (centres undefined): -5.704%; for `CC(SCCNS(=O)(=O)c1cnn(C)c1)c1cccc(F)c1` (centres undefined): 13.07%. Then `O=C(c1cc[nH]n1)N1CCC(Nc2cccnn2)CC1`, with 4.355%; and `COCCN1CCCC(C)(c2cc(O)[nH]n2)C1` (centres undefined), with 85%. On to `CC(=O)c1c(C)cc(C)c(Cn2ccnc2S(C)(=O)=O)c1C`, for which the “Percent Effect” value is -6.43%. The same measure for `Cc1cc(N(C)C)nc(N2CCn3c(C)nnc3C2)n1`: -0.4749%; for `CC(C)CN1C[C@H]2C[C@H](C(=O)NC3CCC3)[C@@H](C1)O2.O=C(O)C(F)(F)F`: 89.64%; for `O=C(O)C(F)(F)F.O=C(O)C(F)(F)F.c1cc(CNCC2OCCc3cn(CC4CC4)nc32)cs1` (centres undefined): -9.045%. The same measure for `CC(C)CN1C(=O)CO[C@@H]2CN(C(=O)CC(F)(F)F)C[C@H]21`: -4.787%; for `CC(C)CCN1C[C@H]2C[C@H](C(=O)N3CCCC3)[C@@H](C1)O2.O=C(O)C(F)(F)F`: 103.2%. Consider `Cc1nn(C)c2nc(N3CCCC3c3nccs3)sc12` (centres undefined), for which the “Percent Effect” value was 105.7%. Take `COc1ccc(OC)c(-n2c(COC(C)C)n[nH]c2=O)c1`: the “Percent Effect” value stood at -3.997%.

On to `O=C(CNC(=O)Nc1cccc(-c2nccs2)c1)NCCO`, for which the “Percent Effect” value is listed as -9.757%. The same measure for `CC1(C)OCC2(CO1)CN(S(=O)(=O)c1ccc(Cl)s1)C2`: -3.142%; for `CCN1CC(C(=O)NC(C)(C)CNC(=O)OC(C)(C)C)CC1=O` (centres undefined): -0.2967%. Then `CCS(=O)(=O)N1C[C@H]2CN(CC3CC3)C(=O)[C@H]2C1`, with 114.7%. In the case of `CN(C)C(=O)COC[C@]12COC[C@H]1CN(CC1CCC1)C2.O=C(O)C(F)(F)F`, the “Percent Effect” value is -8.978%. Then `O=C(O)C(F)(F)F.c1cnc(N2CCOCC3(C2)CN(c2nccs2)CCO3)nc1` (centres undefined), with -52.69%; and `CS(=O)(=O)N1CC[C@H]2C[C@@H](C(=O)N3CCOCC3)O[C@@H]2C1`, with -11.49%.

`Cc1cccc2c(CCNS(=O)(=O)C3CCOC3)c[nH]c12` (centres undefined): the “Percent Effect” value is recorded as 14.98%. For the compound `Cc1nnn2c1COC(CNCc1ccncc1)C2` (centres undefined), the “Percent Effect” value is on record as -6.146%. `Cn1cc(C2(C)CN(Cc3ccc(O)c(Cl)c3)CCO2)cn1` (centres undefined): the “Percent Effect” value was -11.09%. Then `O=C(C1CCC1)N1CCC2(CCCN2CC2CC2)CC1.O=C(O)C(F)(F)F`, with 90.77%; and `CNC(=O)[C@@]12CCC3(CCN(C(=O)C(C)C)CC3)[C@@H]1CN(S(C)(=O)=O)C2`, with 104.1%; and `CNS(=O)(=O)CCNCC1(O)CCCN(CCC2CCCCC2)C1=O` (centres undefined), with 1.698%. For `CC(C)C(=O)N1CCC2(CCN2CC2CC2)C1.O=C(O)C(F)(F)F` (centres undefined), the “Percent Effect” value is given as -2.181%. Then `COc1cc(C)ccc1OCc1nc(C(=O)N2CCC(C)CC2)co1`, with -9.42%; and `COC(=O)[C@H]1CN(C(=O)NC(C)C)CCN1C(=O)CSC`, with 4.68%. `CCCC(=O)NCc1cc(Br)c(OC)c(OC)c1`: the “Percent Effect” value is on record as -2.36%.

For the compound `CC(C)Cc1noc(CN2CCOC(Cn3cncn3)C2)n1` (centres undefined), the “Percent Effect” value is listed as -1.295%. Then `Cc1nc(CN2CCc3ncnc(-c4cccnc4)c3CC2)cs1.O=C(O)C(F)(F)F.O=C(O)C(F)(F)F`, with 101.9%; and `CN1C[C@@H](O)[C@]2(CCN(C(=O)c3ccccc3)C2)S1(=O)=O`, with 126.2%; and `c1cnc(-c2cnc(N3CCSCC3)nc2C2CCCO2)cn1` (centres undefined), with -3.576%. Then `CS(=O)(=O)N[C@@H]1CCN(Cc2ccncc2)[C@H]1Cc1cccnc1`, with -7.843%; and `CC(C)C(=O)N1CCC(c2nc(O)cc(-c3ccncc3)n2)CC1`, with -8.577%. Take `Cc1nc2sccn2c1C(=O)N1CCc2[nH]cnc2C1`: the “Percent Effect” value was -1.15%.

As for `COc1cccc(CNCCc2cc(F)cc3c2OCOC3)c1`, the “Percent Effect” value is given as -0.9463%. Then `CC(=O)N(C)C(c1cccnc1)c1ccc(F)c(F)c1` (centres undefined), with 0.3352%; and `Cc1nn(C)c(Cl)c1C(=O)NCC(c1ccsc1)N(C)C` (centres undefined), with -1.114%; and `CC(C)n1cnnc1CN(C)C(=O)c1cc(COc2ccccc2)[nH]n1`, with -4.684%. Then `CCC[C@@H]1CN(Cc2ccc3c(c2)OCCO3)C[C@H]1C(=O)O`, with -6.164%; and `COc1ccc(CN2CCO[C@H]3CN(C(C)=O)CC[C@H]3C2=O)cc1`, with -1.641%. The same measure for `COc1c(CNCc2cccnc2N2CCCCC2)c(C)nn1C`: 105.9%. As to `O=C(O)C(F)(F)F.O=C([C@H]1CC[C@@H]2[C@@H](CCN2C2CCCCC2)O1)N1CCOCC1`, the “Percent Effect” value is 120.9%.

As for `COc1c(CNCc2ccccc2Cn2cncn2)c(C)nn1C`, the “Percent Effect” value is recorded as -0.9882%.

On to `O=C(CCc1ccccc1)N1CCCCC1Cn1cccn1` (centres undefined), for which the “Percent Effect” value was 99.73%.

With `CC(C)(C)c1n[nH]c(C2CN(C(=O)CCc3cscn3)CCO2)n1` (centres undefined), the “Percent Effect” value is -3.136%.

For the compound `Cc1cnn(CC2CCN(CC(O)c3ccc(F)cc3)CC2)c1` (centres undefined), the “Percent Effect” value is on record as -5.813%.

For the compound `COc1ncnc2c1CCN(c1cc(C(F)(F)F)ncn1)CC2`, the “Percent Effect” value was -19.6%. Turning to `O=C(c1cscn1)N1CCC2(CCN(S(=O)(=O)c3ccccc3)C2)C1` (centres undefined), the “Percent Effect” value is given as -2.264%. Take `N#Cc1ccc(S(=O)(=O)Nc2ccccc2C#N)cn1`: the “Percent Effect” value is listed as -3.183%. Then `COc1ccc(NC(=O)CNc2cccc3c2CCCC3)c(OC)c1`, with -2.331%; and `COc1ccc(C)cc1CN1CCCC1c1noc(C2CC2)n1` (centres undefined), with 18.68%. As to `CCN1CCn2c(C)cnc2C12CCN(C(=O)NCC(C)C)CC2.O=C(O)C(F)(F)F`, the “Percent Effect” value was determined as 99.78%. Then `CC1CCN(S(=O)(=O)c2cccnc2)c2ccccc2S1` (centres undefined), with -3.494%; and `CCS(=O)(=O)N1CCC2(CC(=O)N(c3cccc(C)c3)C2)C1` (centres undefined), with -28.77%.
